# Test results taken from PubChem BioAssay (NCI).
# Compounds without any hit were thinned out: in the full panel of roughly 79,000, 15% have a hit. A number with no mark means an inactive call. Calls of active or inactive are those of the source. No stated cut-off is given here; in the data, active means growth inhibition above about 70%; inactive means the rest.
# Legend:
# [1] = NCI Yeast Anticancer Drug Screen. Data for the rad52 strain (AID 147);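 further: 0% = growth of vehicle-treated control cultures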; details: S. cerevisiae rad52 mutant growth inhibition, hits give high values
# In short: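 Vehicle-treated cultures served as the reference for growth inhibition of compound-exposed yeast bearing a DNA repair mutation.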
# [2] = NCI Yeast Anticancer Drug Screen. Data for the wt1 strain (AID 149);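 further: 0% = growth of vehicle-treated wt1 cultures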; details: S. cerevisiae wt1 strain (SPY 50644) growth inhibition, hits give high values
# In short: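 wt1 yeast, compound-treated; % growth inhibition vs vehicle control.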
# [3] = NCI Yeast Anticancer Drug Screen. Data for the mgt1 strain (AID 153); details: S. cerevisiae mgt1 mutant growth inhibition, hits give high values
# In short: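 mgt1 strain exposed; growth vs vehicle control recorded as inhibition.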
# [4] = NCI Yeast Anticancer Drug Screen. Data for the rad50 strain (AID 155);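 further: 0% = growth of vehicle-only cultures of the same strain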; details: S. cerevisiae rad50 strain growth inhibition, hits give high values
# In short: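 Genetically altered yeast (DNA repair pathway); compound treatment; growth inhibition vs vehicle ctrl.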
# [5] = NCI Yeast Anticancer Drug Screen. Data for the mec2-1 strain (AID 157); details: S. cerevisiae mec2-1 strain, hits give high values
# In short: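 Vehicle-treated cultures served as reference for growth inhibition of compound-exposed mec2-1 yeast.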
# [6] = NCI Yeast Anticancer Drug Screen. Data for the rad14 strain (AID 159);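 further: 0% = growth of vehicle-treated control cultures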; details: S. cerevisiae rad14 strain growth inhibition, hits give high values
# In short: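 Test compounds were applied to a repair-deficient yeast strain. Its growth was then compared with that of cultures given vehicle alone, and inhibition was expressed relative to those controls.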
# [7] = NCI Yeast Anticancer Drug Screen. Data for the sgs1 mgt1 strain (AID 161);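 further: 0% = growth of cultures given vehicle only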; details: S. cerevisiae sgs1 mgt1 strain, hits give high values
# In short: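 Genetically altered yeast, compound exposure, growth inhibition relative to vehicle.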
# [8] = NCI Yeast Anticancer Drug Screen. Data for the CLN2oe strain (AID 163);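 further: 0% = growth of vehicle-only control cultures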; details: S. cerevisiae CLN2oe strain, hits give high values
# In short: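 Inhibition relative to vehicle-treated yeast is reported. Cells: strain with genetic alteration in cell-cycle control, grown with compound.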
# [9] = NCI Yeast Anticancer Drug Screen. Data for the cln2 rad14 strain (AID 165);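 further: 0% = growth equal to vehicle treated cultures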; details: S. cerevisiae cln2 rad14 strain, hits give high values
# In short: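 Each compound was tested on cln2 rad14 yeast. Inhibition of growth was calculated against vehicle-exposed controls.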
# [10] = NCI Yeast Anticancer Drug Screen. Data for the bub3 strain (AID 167); details: S. cerevisiae bub3 mutant strain, hits give high values
# In short: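 Yeast carrying a defined mutation is treated with each compound, and growth is compared with that of vehicle-exposed cells to give inhibition.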
# [11] = NCI Yeast Anticancer Drug Screen. Data for the wt2 strain (AID 169);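 further: 0% = growth of vehicle-treated yeast cultures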; details: S. cerevisiae wt2 strain growth inhibition, hits give high values
# In short: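 Inhibition of yeast growth was determined after compound treatment, normalised to controls receiving only vehicle.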
# [12] = NCI Yeast Anticancer Drug Screen. Data for the mlh1 strain (AID 171);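 further: 0% = growth of vehicle-treated control cultures of the same strain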; details: S. cerevisiae mlh1 strain growth inhibition, hits give high values
# In short: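 Vehicle-normalised growth inhibition of a repair- or checkpoint-altered yeast strain following compound treatment.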
# [13] = NCI Yeast Anticancer Drug Screen. Data for the sgs1 strain (AID 173);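 further: 0% = growth of vehicle-only control cultures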; details: S. cerevisiae sgs1 mutant, hits give high values
# In short: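 Screen format: yeast with repair or checkpoint alterations, compound exposure, growth read relative to vehicle.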
# [14] = NCI Yeast Anticancer Drug Screen. Data for the mlh1 rad18 strain (AID 175); details: S. cerevisiae mlh1 rad18 strain growth inhibition, hits give high values
# In short: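 Vehicle-treated cultures served as the reference for growth inhibition in a yeast strain carrying DNA damage repair alterations exposed to each compound.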
# [15] = NCI Yeast Anticancer Drug Screen. Data for the rad18 strain (AID 177); details: S. cerevisiae rad18 mutant growth inhibition, hits give high values
# In short: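 Test articles were incubated with altered yeast defective in DNA damage repair. Results are given as inhibition of growth versus vehicle.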
# [16] = NCI Yeast Anticancer Drug Screen. Data for the rad50EPP+ strain (AID 151);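 further: 0% = growth of vehicle-treated control cultures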; details: S. cerevisiae rad50 mutant strain, hits give high values
# In short: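 In this screen, rad50EPP+ yeast were exposed to compounds. Growth inhibition was scored against vehicle-treated controls.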
# [17] = at 5.0 µM (retest, dose inferred, filed as 0.5)
# [18] = at 50.0 µM (retest, dose inferred, filed as 5.0)
compound,measurement,setting,value
OC(c1ccc(F)cc1)(c1ccc(F)cc1)C1CC1,growth inhibition,[1]; at 1.2 µM,-39%
same,growth inhibition,[1]; at 3.7 µM,-58%
same,growth inhibition,[1]; at 11.0 µM,-47%
same,growth inhibition,[1]; at 33.0 µM,12%
same,growth inhibition,[1]; at 100.0 µM,76% (active)
same,growth inhibition,[2]; at 1.2 µM,-38%
same,growth inhibition,[2]; at 3.7 µM,-33%
same,growth inhibition,[2]; at 11.0 µM,-36%
same,growth inhibition,[2]; at 33.0 µM,-27%
same,growth inhibition,[2]; at 100.0 µM,90% (active)
same,growth inhibition,[3]; at 1.2 µM,-36%
same,growth inhibition,[3]; at 3.7 µM,-47%
same,growth inhibition,[3]; at 11.0 µM,-47%
same,growth inhibition,[3]; at 33.0 µM,-51%
same,growth inhibition,[3]; at 100.0 µM,20%
same,growth inhibition,[4]; at 1.2 µM,-31%
same,growth inhibition,[4]; at 3.7 µM,-32%
same,growth inhibition,[4]; [17],59%
same,growth inhibition,[4]; at 11.0 µM,-26%
same,growth inhibition,[4]; at 33.0 µM,32%
same,growth inhibition,[4]; [18],99% (active)
same,growth inhibition,[4]; at 50.0 µM,62.9%
same,growth inhibition,[4]; at 100.0 µM,94% (active)
same,growth inhibition,[5]; at 1.2 µM,-87%
same,growth inhibition,[5]; at 3.7 µM,-42%
same,growth inhibition,[5]; [17],68%
same,growth inhibition,[5]; at 11.0 µM,-67%
same,growth inhibition,[5]; at 33.0 µM,-32%
same,growth inhibition,[5]; [18],100% (active)
same,growth inhibition,[5]; at 50.0 µM,40.1%
same,growth inhibition,[5]; at 100.0 µM,95% (active)
same,growth inhibition,[6]; at 1.2 µM,-18%
same,growth inhibition,[6]; at 3.7 µM,-18%
same,growth inhibition,[6]; at 11.0 µM,-7%
same,growth inhibition,[6]; at 33.0 µM,8%
same,growth inhibition,[6]; at 100.0 µM,97% (active)
same,growth inhibition,[7]; [17],-4%
same,growth inhibition,[7]; [18],77% (active)
same,growth inhibition,[7]; at 50.0 µM,51.4%
same,growth inhibition,[8]; at 1.2 µM,-16%
same,growth inhibition,[8]; at 3.7 µM,-3%
same,growth inhibition,[8]; at 11.0 µM,-9%
same,growth inhibition,[8]; at 33.0 µM,-8%
same,growth inhibition,[8]; at 100.0 µM,93% (active)
same,growth inhibition,[9]; [17],41%
same,growth inhibition,[9]; [18],73% (active)
same,growth inhibition,[9]; at 50.0 µM,28.9%
same,growth inhibition,[10]; at 1.2 µM,-32%
same,growth inhibition,[10]; at 3.7 µM,-27%
same,growth inhibition,[10]; [17],20%
same,growth inhibition,[10]; at 11.0 µM,-13%
same,growth inhibition,[10]; at 33.0 µM,-16%
same,growth inhibition,[10]; [18],81% (active)
same,growth inhibition,[10]; at 50.0 µM,64.8%
same,growth inhibition,[10]; at 100.0 µM,96% (active)
same,growth inhibition,[11]; at 1.2 µM,-25%
same,growth inhibition,[11]; at 3.7 µM,-25%
same,growth inhibition,[11]; at 11.0 µM,-5%
same,growth inhibition,[11]; at 33.0 µM,-28%
same,growth inhibition,[11]; at 100.0 µM,87% (active)
same,growth inhibition,[12]; at 1.2 µM,-39%
same,growth inhibition,[12]; at 3.7 µM,-64%
same,growth inhibition,[12]; at 11.0 µM,-66%
same,growth inhibition,[12]; at 33.0 µM,-42%
same,growth inhibition,[12]; at 100.0 µM,92% (active)
same,growth inhibition,[13]; at 1.2 µM,-62%
same,growth inhibition,[13]; at 3.7 µM,-43%
same,growth inhibition,[13]; at 11.0 µM,-52%
same,growth inhibition,[13]; at 33.0 µM,-42%
same,growth inhibition,[13]; at 100.0 µM,86% (active)
same,growth inhibition,[14]; [17],67%
same,growth inhibition,[14]; [18],100% (active)
same,growth inhibition,[14]; at 50.0 µM,64%
same,growth inhibition,[15]; at 1.2 µM,-8%
same,growth inhibition,[15]; at 3.7 µM,-11%
same,growth inhibition,[15]; at 11.0 µM,-21%
same,growth inhibition,[15]; at 33.0 µM,46%
same,growth inhibition,[15]; at 100.0 µM,95% (active)
COc1ccc2sc3cccc(NCCN(C)C)c3c(=O)c2c1,growth inhibition,[1]; at 1.2 µM,-3%
same,growth inhibition,[1]; at 3.7 µM,-3%
same,growth inhibition,[1]; at 11.0 µM,-1%
same,growth inhibition,[1]; at 33.0 µM,2%
same,growth inhibition,[1]; at 100.0 µM,27%
same,growth inhibition,[2]; at 1.2 µM,1%
same,growth inhibition,[2]; at 3.7 µM,6%
same,growth inhibition,[2]; at 11.0 µM,3%
same,growth inhibition,[2]; at 33.0 µM,2%
same,growth inhibition,[2]; at 100.0 µM,10%
same,growth inhibition,[3]; at 1.2 µM,-1%
same,growth inhibition,[3]; at 3.7 µM,-3%
same,growth inhibition,[3]; at 11.0 µM,-4%
same,growth inhibition,[3]; at 33.0 µM,-3%
same,growth inhibition,[3]; at 100.0 µM,15%
same,growth inhibition,[4]; at 1.2 µM,0%
same,growth inhibition,[4]; at 3.7 µM,1%
same,growth inhibition,[4]; [17],-14%
same,growth inhibition,[4]; at 11.0 µM,2%
same,growth inhibition,[4]; at 33.0 µM,7%
same,growth inhibition,[4]; [18],-10%
same,growth inhibition,[4]; at 50.0 µM,25.2%
same,growth inhibition,[4]; at 100.0 µM,31%
same,growth inhibition,[5]; at 1.2 µM,3%
same,growth inhibition,[5]; at 3.7 µM,4%
same,growth inhibition,[5]; [17],-3%
same,growth inhibition,[5]; at 11.0 µM,6%
same,growth inhibition,[5]; at 33.0 µM,9%
same,growth inhibition,[5]; [18],3%
same,growth inhibition,[5]; at 50.0 µM,-4.1%
same,growth inhibition,[5]; at 100.0 µM,12%
same,growth inhibition,[6]; at 1.2 µM,-1%
same,growth inhibition,[6]; at 3.7 µM,-1%
same,growth inhibition,[6]; at 11.0 µM,-1%
same,growth inhibition,[6]; at 33.0 µM,9%
same,growth inhibition,[6]; at 100.0 µM,33%
same,growth inhibition,[7]; [17],-9%
same,growth inhibition,[7]; [18],38%
same,growth inhibition,[7]; at 50.0 µM,54.6%
same,growth inhibition,[8]; at 1.2 µM,-3%
same,growth inhibition,[8]; at 3.7 µM,-10%
same,growth inhibition,[8]; at 11.0 µM,-4%
same,growth inhibition,[8]; at 33.0 µM,-4%
same,growth inhibition,[8]; at 100.0 µM,17%
same,growth inhibition,[9]; [17],3%
same,growth inhibition,[9]; [18],6%
same,growth inhibition,[9]; at 50.0 µM,31.6%
same,growth inhibition,[10]; at 1.2 µM,-4%
same,growth inhibition,[10]; at 3.7 µM,-3%
same,growth inhibition,[10]; [17],9%
same,growth inhibition,[10]; at 11.0 µM,-3%
same,growth inhibition,[10]; at 33.0 µM,-1%
same,growth inhibition,[10]; [18],5%
same,growth inhibition,[10]; at 50.0 µM,-4.65%
same,growth inhibition,[10]; at 100.0 µM,1%
same,growth inhibition,[12]; at 1.2 µM,-1%
same,growth inhibition,[12]; at 3.7 µM,2%
same,growth inhibition,[12]; at 11.0 µM,3%
same,growth inhibition,[12]; at 33.0 µM,4%
same,growth inhibition,[12]; at 100.0 µM,18%
same,growth inhibition,[13]; at 1.2 µM,2%
same,growth inhibition,[13]; at 3.7 µM,1%
same,growth inhibition,[13]; at 11.0 µM,3%
same,growth inhibition,[13]; at 33.0 µM,2%
same,growth inhibition,[13]; at 100.0 µM,16%
same,growth inhibition,[14]; [17],-1%
same,growth inhibition,[14]; [18],-9%
same,growth inhibition,[14]; at 50.0 µM,67.3%
same,growth inhibition,[15]; at 1.2 µM,0%
same,growth inhibition,[15]; at 3.7 µM,0%
same,growth inhibition,[15]; at 11.0 µM,2%
same,growth inhibition,[15]; at 33.0 µM,9%
same,growth inhibition,[15]; at 100.0 µM,27%
O=C1c2ccccc2C(=O)c2cc(CBr)ccc21,growth inhibition,[1]; at 1.2 µM,5%
same,growth inhibition,[1]; at 3.7 µM,16%
same,growth inhibition,[1]; at 11.0 µM,21%
same,growth inhibition,[1]; at 33.0 µM,79% (active)
same,growth inhibition,[1]; at 100.0 µM,91% (active)
same,growth inhibition,[16]; at 1.2 µM,27%
same,growth inhibition,[16]; at 3.7 µM,56%
same,growth inhibition,[16]; at 11.0 µM,73% (active)
same,growth inhibition,[16]; at 33.0 µM,94% (active)
same,growth inhibition,[16]; at 100.0 µM,95% (active)
same,growth inhibition,[3]; at 1.2 µM,0%
same,growth inhibition,[3]; at 3.7 µM,2%
same,growth inhibition,[3]; at 11.0 µM,4%
same,growth inhibition,[3]; at 33.0 µM,21%
same,growth inhibition,[3]; at 100.0 µM,68%
same,growth inhibition,[4]; at 1.2 µM,2%
same,growth inhibition,[4]; at 3.7 µM,14%
same,growth inhibition,[4]; [17],48%
same,growth inhibition,[4]; at 11.0 µM,29%
same,growth inhibition,[4]; at 33.0 µM,82% (active)
same,growth inhibition,[4]; [18],90% (active)
same,growth inhibition,[4]; at 50.0 µM,99.2% (active)
same,growth inhibition,[4]; at 100.0 µM,92% (active)
same,growth inhibition,[5]; at 1.2 µM,1%
same,growth inhibition,[5]; at 3.7 µM,2%
same,growth inhibition,[5]; [17],32%
same,growth inhibition,[5]; at 11.0 µM,5%
same,growth inhibition,[5]; at 33.0 µM,32%
same,growth inhibition,[5]; [18],77% (active)
same,growth inhibition,[5]; at 50.0 µM,90% (active)
